Measurements published in PubChem BioAssay (NCATS).
Results filed as inconclusive are left out. Calls of active or inactive are those of the source. Unless noted, the call rests on the fitted dose curve; in most records, active means well fitted curve in either direction with a large enough effect (not every such curve was filed as active); inconclusive means small, poorly fitted or top-dose-only effect, or another doubt; inactive means flat fitted curve, though single readings scatter.

Columns and labels:
[1] = target: Lysosomal acid glucosylceramidase (Homo sapiens) (UniProt P04062); experiment: Glucocerebrosidase-p2 (AID 348; in the data active means potency below about 10 µM; further: potency means the concentration at half of the fitted maximal effect); details: purified GBA, blue fluorogenic substrate, 40 min
Outline: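 Compounds titrated from 0.6 nM upwards against 0.2 nM enzyme in pH 5.9 citric acid/KH2PO4, taurocholate, tween-20; blue fluorogenic substrate 80 uM, 40 min room temperature, stopped and read Ex 365/Em 440 for AC50.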

[2] = AP1 Signaling Pathway (AID 357); details: ME-180 AP-1-bla reporter, EGF-induced, beta-lactamase ratio, 5 h; at 7.69 µM (top of the series) unless noted; further: on the % scale 0 is the no-effect control and ±100 the full control effect
Outline: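 ME-180 cells with beta-lactamase reporter under AP-1 response element, stimulated with EC50 EGF; compounds tested in titration series, 5 h at 37 °C. CCF4 substrate added 2.5 h at room temperature; 460/530 nm emission ratio gave %activity and AC50.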

[3] = target: Cytochrome P450 1A2 (Homo sapiens) (UniProt P05177); experiment: p450-cyp1a2 (AID 410; calls by dose curve; further: potency means the concentration at half of the fitted maximal effect;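 on activity change, negative = inhibition: -100% = full effect of reference inhibitor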); details: recombinant CYP1A2, luciferin-ME demethylation, luminescence; series mostly up to 57 µM
Outline: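 Luminescent readout of luciferin formed from Luciferin-ME by human CYP1A2; data normalized against complete inhibition by 57 uM furafylline. Enzyme 20nM, substrate 100uM at Km, 100mM KPO4 buffer, 60 min reaction at room temperature.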

[4] = NFAT Signaling Pathway (AID 444); details: Jurkat NFAT-bla M1, carbachol, beta-lactamase ratio, 5 h; at 7.69 µM (top of the series) unless noted;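 further: carbachol stimulus at about its EC50 of 1 µM final; on the % scale 0 is the no-effect control and ±100 the full control effect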
Outline: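 Jurkat cells carrying an NFAT-driven β-lactamase reporter and co-transfected muscarinic M1 receptor were treated with compound plus carbachol (1 uM final, an EC50 level) for 5 h at 37 °C. CCF4 loading followed for 1 h at RT; 460/530 nm ratio gave %activity.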

[5] = Stat Signaling Pathway (AID 446); details: ME-180 SIE beta-lactamase reporter, IL-6 stimulated, 5 h; at 7.69 µM (top of the series) unless noted;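 further: ME-180 cervical cancer cells given 40 pM IL-6 alongside compound; SIE-controlled beta-lactamase reporter measured as 460/530 nm FRET emission ratio; on the % scale 0 is the no-effect control and ±100 the full control effect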
Outline: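 Screening format detects activators and inhibitors alike: ME-180 SIE-bla cells stimulated at 40 pM IL-6 for 5 hrs with compound, then dual-emission beta-lactamase read at 405 nm excitation.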

[6] = target: Glucocorticoid receptor (Homo sapiens) (UniProt P04150); experiment: GR-GFP Redistribution (AID 450;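 active means compounds whose dose series gives a full or clear partial fitted curve of increased nuclear translocation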; further: potency means the concentration at half of the fitted maximal effect); details: U2OS GR-GFP nuclear translocation, laser cytometry, 2 h
[7] = target: Glucocorticoid receptor (Homo sapiens) (UniProt P04150); experiment: GR-EFC Redistribution (AID 451; calls by dose curve; further: potency means the concentration at half of the fitted maximal effect); details: CHO-K1 GR-EFC translocation, beta-gal luminescence, 2 h
Outline: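 CHO-K1 cells stably expressing nuclear-localized β-gal enzyme acceptor and GR fused C-terminally to the enzyme donor fragment; ligand-driven nuclear translocation restores β-gal by complementation. Compounds titrated up to 46 uM final, 2 h at 37 °C; luminescence read.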

[8] = target: Cytochrome P450 2C9 (Homo sapiens) (UniProt P11712); experiment: qHTS Assay for Inhibitors and Substrates of Cytochrome P450 2C9 (AID 883; active means well fitted curve in the direction sought with a large enough effect; an effect the other way counts as inactive or inconclusive; further: potency means the concentration at half of the fitted maximal effect; nearly all actives have a fitted effect of over 60% in size); details: recombinant CYP2C9, luciferin-H luminescence, 60 min; series mostly up to 57.1 µM
Outline: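 Human CYP2C9 (10nM) hydroxylated Luciferin-H (100uM, at its KM) to luciferin in 25mM KPO4. Compound was preincubated 10 min at 37C, then NADPH regeneration started a 60 min reaction at 37C. Luminescence was read after detection reagent, normalized to 57uM sulphaphenazole.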

[9] = target: Cytochrome P450 3A4 (Homo sapiens) (UniProt P08684); experiment: qHTS Assay for Inhibitors and Substrates of Cytochrome P450 3A4 (AID 884; active means well fitted curve in the direction sought with a large enough effect; an effect the other way counts as inactive or inconclusive; further: potency means the concentration at half of the fitted maximal effect; nearly all actives have a fitted effect of over 50% in size); details: recombinant CYP3A4, Luciferin-PPXE luminescence; series mostly up to 57.1 µM
Outline: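 20 nM human CYP3A4 with 25 uM Luciferin-PPXE (at KM) in 200 mM KPO4, preincubated 10 min with compound; NADPH regeneration started a 60 min RT reaction. Luciferin detected by luminescence, normalized to 57 uM ketoconazole as full inhibition.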

[10] = target: Cytochrome P450 3A4 (Homo sapiens) (UniProt P08684); experiment: qHTS Assay for Activators of Cytochrome P450 3A4 (AID 885; active means well fitted curve in the direction sought with a large enough effect; an effect the other way counts as inactive or inconclusive; further: nearly all actives have a fitted effect of over 65% in size); details: recombinant CYP3A4, Luciferin-PPXE luminescence, 60 min; series mostly up to 57.1 µM
Outline: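 Steps: enzyme/substrate mix dispensed; compound added, 10 min RT; NADPH regeneration solution added, 60 min RT; luciferin detection buffer stops reaction; 20 min later luminescence measured.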

[11] = target: Cytochrome P450 2C19 (Homo sapiens) (UniProt P33261); experiment: qHTS Assay for Inhibitors and Substrates of Cytochrome P450 2C19 (AID 899; active means well fitted curve in the direction sought with a large enough effect; an effect the other way counts as inactive or inconclusive; further: potency means the concentration at half of the fitted maximal effect; nearly all actives have a fitted effect of over 60% in size); details: recombinant CYP2C19, luciferin-H EGE luminescence; series mostly up to 57.1 µM
Outline: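 Human CYP2C19 (5nM) with Luciferin-H EGE at 10uM (its KM) in 50mM KPO4 was preincubated with compound for 10 min at 37C. NADPH regeneration started a 60 min 37C reaction. Luciferin was read by luminescence, normalized to 57uM ketoconazole.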

[12] = Confirmation and Secondary Assay for Modulators of Hemoglobin Beta Chain Splicing at IVS2 654 locus (AID 910; active means well fitted curve in the direction sought with a large enough effect; an effect the other way counts as inactive or inconclusive;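 further: per-well total GFP intensity by laser scanning cytometry after 2-day treatment; % of control where 0% means no effect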); details: HeLa EGFP-654 splicing reporter, GFP fluorescence, 48 h; series mostly up to 38.3 µM
Outline: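 HeLa cells stably carrying EGFP interrupted by mutant beta-globin IVS2-654 intron (CMV-driven) were treated with compound for 2 days at 37C; corrected splicing was scored as total peak GFP intensity per well (488 nm excitation, 500-520 nm emission).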

[13] = Confirmation and Secondary Assay for Modulators of Hemoglobin Beta Chain Splicing at IVS2 705 locus (AID 930; active means well fitted curve in the direction sought with a large enough effect; an effect the other way counts as inactive or inconclusive;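 further: HeLa cells stably expressing the EGFP-705 splicing reporter; GFP fluorescence per well restored by corrected splicing of the IVS2-705 intron in EGFP; % of control where 0% means no effect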); details: HeLa EGFP-705 splicing reporter, GFP fluorescence, 48 h; series mostly up to 38.3 µM
Outline: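 Assay measures total GFP intensity per well in HeLa EGFP-705 cells after 2 days with compound; mis-splicing normally truncates EGFP, so fluorescence indicates corrected splicing.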

[14] = qHTS Assay for Lipid Storage Modulators (AID 1519; calls by dose curve); details: Drosophila S3 cells, BODIPY lipid droplet/cell ratio, laser cytometry, cells loaded with oleic acid; for activity change, negative = inhibition: at 57.5 µM (top of the series)
Outline: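 Cells seeded at 5,000 per well were treated with compounds over a concentration series and loaded with oleic acid (400 uM, as added). Lipid droplet fluorescence (488 nm excitation, 500-530 nm channel) was read by laser-scanning cytometry and normalized to 20 uM Triacsin C.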

[15] = target: Ubiquitin carboxyl-terminal hydrolase 1 (Homo sapiens) (UniProt O94782); experiment: Inhibitors of USP1/UAF1: Pilot qHTS (AID 504865; active means well fitted curve in the direction sought with a large enough effect; an effect the other way counts as inactive or inconclusive;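 further: rhodamine fluorescence freed from ubiquitin-rhodamine substrate followed over time; top concentration of the series differs between compounds; on the % scale 0 is the no-effect control and ±100 the full control effect; nearly all actives have a fitted effect of over 35% in size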); details: purified USP1/UAF1, Ub-rhodamine cleavage fluorescence; series mostly up to 54.9 µM
Outline: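 USP1/UAF1 complex at 1 nM preincubated 15 min at room temperature with compound, then Ub-Rho substrate added at 150 nM final. Fluorescence (480/540 nm) read kinetically in 50 mM HEPES pH 7.8, 0.5 mM EDTA, 1 mM TCEP, 0.1 mg/ml BSA, 0.01% Tween-20.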

[16] = Primary qHTS for small molecule stabilizers of the endoplasmic reticulum resident proteome: Secreted ER Calcium Modulated Protein (SERCaMP) assay (AID 1508630; active means well fitted curve in the direction sought with a large enough effect; an effect the other way counts as inactive or inconclusive; further: on the % scale 0 is the no-effect control and ±100 the full control effect); details: SH-SY5Y GLuc-SERCaMP (Gaussia luciferase released on ER calcium loss) secretion, thapsigargin, luminescence; series mostly up to 38.4 µM
Outline: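 GLuc-SERCaMP-expressing SH-SY5Y cells, pretreated 16 h with compound, are challenged with thapsigargin to empty ER calcium stores; after 4 h, coelenterazine is added directly to the medium and luminescence is imaged.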

[17] = target: Mitogen-activated protein kinase 10 (Mus musculus) (UniProt Q61831); experiment: JNK3 AlphaScreen Assay (AID 530); details: JNK3 lysate, c-Jun phosphorylation; series mostly up to 57.1 µM
Outline: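 Inhibitors reduce antibody binding to phosphorylated biotin-cJun, lowering AlphaScreen luminescence. Lysates from HepG2 cells pre-activated by IL-1beta plus TNF-alpha supplied JNK3; compounds were titrated.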

[18] = target: 3',5'-cyclic-AMP phosphodiesterase 4B (Homo sapiens) (UniProt Q07343); experiment: qHTS Assay for Inhibitors of PDE-IV (AID 607; active means well fitted activation curve with a large enough effect in the main read-out, with a control signal flat, not every such curve was filed as active; further: % of control where 0% means no effect); details: HEK293 ACTOne CNG channel cells, membrane potential fluorescence; series mostly up to 22.9 µM
Outline: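 The readout is membrane depolarisation from a cAMP-sensing CNG channel, detected with a potential dye at ex 535/em 590. Cells were HEK293-derived (endogenous PDE-IV) at 1000 cells/well, titrated up to 22.9 uM final.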

[19] = measured here: cell count channel max response
[20] = measured here: lipid channel max response

Sequence of 3',5'-cyclic-AMP phosphodiesterase 4B (Homo sapiens) (Q07343 whole entry, looked up): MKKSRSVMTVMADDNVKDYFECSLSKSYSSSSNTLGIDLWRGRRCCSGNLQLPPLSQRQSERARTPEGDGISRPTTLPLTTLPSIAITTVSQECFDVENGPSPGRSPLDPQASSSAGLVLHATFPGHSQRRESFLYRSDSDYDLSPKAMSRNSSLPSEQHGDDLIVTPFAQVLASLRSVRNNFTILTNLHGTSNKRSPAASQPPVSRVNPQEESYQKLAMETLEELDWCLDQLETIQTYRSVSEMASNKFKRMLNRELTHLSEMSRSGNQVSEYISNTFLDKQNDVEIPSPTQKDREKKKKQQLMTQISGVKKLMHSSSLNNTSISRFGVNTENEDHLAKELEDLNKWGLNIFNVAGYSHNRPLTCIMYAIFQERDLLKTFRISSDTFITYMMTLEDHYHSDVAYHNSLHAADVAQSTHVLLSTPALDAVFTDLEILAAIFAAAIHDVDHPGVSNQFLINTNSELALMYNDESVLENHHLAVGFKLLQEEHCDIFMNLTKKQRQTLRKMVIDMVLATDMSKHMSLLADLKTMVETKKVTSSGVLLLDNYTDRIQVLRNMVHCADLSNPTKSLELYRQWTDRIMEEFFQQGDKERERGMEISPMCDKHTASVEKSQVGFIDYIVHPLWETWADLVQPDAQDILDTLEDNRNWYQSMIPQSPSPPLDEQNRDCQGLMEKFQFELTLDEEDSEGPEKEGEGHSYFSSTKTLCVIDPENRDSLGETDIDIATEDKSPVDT
Sequence of Cytochrome P450 1A2 (Homo sapiens) (P05177 whole entry, looked up): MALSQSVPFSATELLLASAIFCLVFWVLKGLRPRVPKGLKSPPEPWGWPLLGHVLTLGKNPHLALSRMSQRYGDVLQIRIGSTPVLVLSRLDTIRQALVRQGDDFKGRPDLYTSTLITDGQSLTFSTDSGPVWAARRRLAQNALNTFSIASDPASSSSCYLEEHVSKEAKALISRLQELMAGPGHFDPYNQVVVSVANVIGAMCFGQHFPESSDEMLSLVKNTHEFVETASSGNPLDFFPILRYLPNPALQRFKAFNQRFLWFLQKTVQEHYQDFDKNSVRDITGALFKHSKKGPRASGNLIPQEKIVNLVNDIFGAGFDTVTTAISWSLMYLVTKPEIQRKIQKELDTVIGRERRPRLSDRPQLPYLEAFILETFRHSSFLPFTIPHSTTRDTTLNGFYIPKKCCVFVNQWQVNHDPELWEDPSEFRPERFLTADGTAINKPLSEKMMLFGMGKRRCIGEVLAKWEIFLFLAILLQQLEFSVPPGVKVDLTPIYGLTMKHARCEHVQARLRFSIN
Sequence of Glucocorticoid receptor (Homo sapiens) (P04150 whole entry, looked up, the tested form may be a part): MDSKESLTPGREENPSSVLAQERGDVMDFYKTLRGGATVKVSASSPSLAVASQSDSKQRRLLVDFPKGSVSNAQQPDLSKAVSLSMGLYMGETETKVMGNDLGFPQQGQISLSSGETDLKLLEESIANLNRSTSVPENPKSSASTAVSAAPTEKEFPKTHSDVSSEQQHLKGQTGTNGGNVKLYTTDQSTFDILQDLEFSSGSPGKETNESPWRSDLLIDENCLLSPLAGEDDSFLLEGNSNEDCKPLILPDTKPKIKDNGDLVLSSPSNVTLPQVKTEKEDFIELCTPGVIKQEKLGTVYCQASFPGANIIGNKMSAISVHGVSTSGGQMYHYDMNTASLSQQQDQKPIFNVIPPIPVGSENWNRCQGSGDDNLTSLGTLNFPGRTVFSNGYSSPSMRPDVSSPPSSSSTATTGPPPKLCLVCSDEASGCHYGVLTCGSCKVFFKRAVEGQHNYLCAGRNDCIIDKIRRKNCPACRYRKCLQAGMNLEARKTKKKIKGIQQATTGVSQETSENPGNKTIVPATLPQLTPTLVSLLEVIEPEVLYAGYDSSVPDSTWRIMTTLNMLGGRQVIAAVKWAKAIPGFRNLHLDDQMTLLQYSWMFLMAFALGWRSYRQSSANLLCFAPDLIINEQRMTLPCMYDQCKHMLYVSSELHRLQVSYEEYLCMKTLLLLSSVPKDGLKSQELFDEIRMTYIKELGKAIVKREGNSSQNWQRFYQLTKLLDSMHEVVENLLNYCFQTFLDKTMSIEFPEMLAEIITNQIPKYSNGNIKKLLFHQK
Sequence of Lysosomal acid glucosylceramidase (Homo sapiens) (P04062 whole entry, looked up): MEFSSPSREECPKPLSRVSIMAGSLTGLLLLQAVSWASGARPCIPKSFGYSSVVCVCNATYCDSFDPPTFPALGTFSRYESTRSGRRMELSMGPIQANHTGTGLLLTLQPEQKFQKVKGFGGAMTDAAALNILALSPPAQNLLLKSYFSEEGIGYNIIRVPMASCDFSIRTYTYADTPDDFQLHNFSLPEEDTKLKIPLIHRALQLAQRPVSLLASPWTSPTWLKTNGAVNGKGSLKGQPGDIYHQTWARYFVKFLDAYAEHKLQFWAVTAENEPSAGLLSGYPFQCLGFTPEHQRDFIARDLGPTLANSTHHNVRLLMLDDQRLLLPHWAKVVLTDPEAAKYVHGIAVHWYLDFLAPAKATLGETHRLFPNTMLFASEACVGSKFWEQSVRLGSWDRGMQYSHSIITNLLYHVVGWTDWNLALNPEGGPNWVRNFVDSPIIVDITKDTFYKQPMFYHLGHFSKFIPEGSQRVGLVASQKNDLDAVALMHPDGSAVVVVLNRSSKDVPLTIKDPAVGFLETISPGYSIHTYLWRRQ
Sequence of Cytochrome P450 3A4 (Homo sapiens) (P08684 whole entry, looked up): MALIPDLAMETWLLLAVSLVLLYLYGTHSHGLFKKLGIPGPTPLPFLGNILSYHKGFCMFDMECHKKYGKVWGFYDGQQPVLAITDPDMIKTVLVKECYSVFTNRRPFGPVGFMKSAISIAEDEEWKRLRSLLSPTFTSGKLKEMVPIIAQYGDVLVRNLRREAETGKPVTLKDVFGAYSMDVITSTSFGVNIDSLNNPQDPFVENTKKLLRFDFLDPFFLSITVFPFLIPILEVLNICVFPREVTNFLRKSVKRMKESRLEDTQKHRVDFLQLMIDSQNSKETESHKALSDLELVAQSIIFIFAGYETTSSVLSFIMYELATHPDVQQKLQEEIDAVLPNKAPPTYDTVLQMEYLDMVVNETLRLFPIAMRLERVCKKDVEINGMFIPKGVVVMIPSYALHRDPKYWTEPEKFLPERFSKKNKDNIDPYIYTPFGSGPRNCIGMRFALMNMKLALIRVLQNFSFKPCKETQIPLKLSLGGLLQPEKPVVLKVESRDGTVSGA
Sequence of Cytochrome P450 2C19 (Homo sapiens) (P33261 whole entry, looked up): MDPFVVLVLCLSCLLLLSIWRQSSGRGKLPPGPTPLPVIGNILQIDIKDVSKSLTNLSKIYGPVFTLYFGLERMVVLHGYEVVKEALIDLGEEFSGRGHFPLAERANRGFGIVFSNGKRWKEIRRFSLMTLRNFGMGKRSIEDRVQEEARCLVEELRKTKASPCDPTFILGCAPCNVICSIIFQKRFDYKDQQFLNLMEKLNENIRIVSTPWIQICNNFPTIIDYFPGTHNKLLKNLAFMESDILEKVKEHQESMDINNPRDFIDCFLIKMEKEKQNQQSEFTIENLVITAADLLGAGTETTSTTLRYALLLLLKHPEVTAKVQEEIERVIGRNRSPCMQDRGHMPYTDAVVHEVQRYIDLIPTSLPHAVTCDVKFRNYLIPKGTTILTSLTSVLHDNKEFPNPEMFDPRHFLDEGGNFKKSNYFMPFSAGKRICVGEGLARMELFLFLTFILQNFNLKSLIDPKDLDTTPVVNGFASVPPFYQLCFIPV
Sequence of Cytochrome P450 2C9 (Homo sapiens) (P11712 whole entry, looked up): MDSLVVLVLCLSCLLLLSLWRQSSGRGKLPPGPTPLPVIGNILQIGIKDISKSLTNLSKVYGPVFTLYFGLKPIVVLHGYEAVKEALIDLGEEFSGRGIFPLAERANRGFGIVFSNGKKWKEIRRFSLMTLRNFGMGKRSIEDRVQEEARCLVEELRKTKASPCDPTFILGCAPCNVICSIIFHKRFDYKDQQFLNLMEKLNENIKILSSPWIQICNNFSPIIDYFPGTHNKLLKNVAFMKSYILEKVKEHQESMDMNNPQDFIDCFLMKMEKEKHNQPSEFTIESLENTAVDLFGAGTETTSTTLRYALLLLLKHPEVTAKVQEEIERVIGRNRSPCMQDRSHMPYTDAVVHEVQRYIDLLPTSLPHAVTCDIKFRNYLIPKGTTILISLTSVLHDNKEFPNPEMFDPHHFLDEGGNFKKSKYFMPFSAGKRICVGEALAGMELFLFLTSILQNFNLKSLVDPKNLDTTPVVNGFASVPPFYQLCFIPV
Sequence of Ubiquitin carboxyl-terminal hydrolase 1 (Homo sapiens) (O94782 whole entry, looked up): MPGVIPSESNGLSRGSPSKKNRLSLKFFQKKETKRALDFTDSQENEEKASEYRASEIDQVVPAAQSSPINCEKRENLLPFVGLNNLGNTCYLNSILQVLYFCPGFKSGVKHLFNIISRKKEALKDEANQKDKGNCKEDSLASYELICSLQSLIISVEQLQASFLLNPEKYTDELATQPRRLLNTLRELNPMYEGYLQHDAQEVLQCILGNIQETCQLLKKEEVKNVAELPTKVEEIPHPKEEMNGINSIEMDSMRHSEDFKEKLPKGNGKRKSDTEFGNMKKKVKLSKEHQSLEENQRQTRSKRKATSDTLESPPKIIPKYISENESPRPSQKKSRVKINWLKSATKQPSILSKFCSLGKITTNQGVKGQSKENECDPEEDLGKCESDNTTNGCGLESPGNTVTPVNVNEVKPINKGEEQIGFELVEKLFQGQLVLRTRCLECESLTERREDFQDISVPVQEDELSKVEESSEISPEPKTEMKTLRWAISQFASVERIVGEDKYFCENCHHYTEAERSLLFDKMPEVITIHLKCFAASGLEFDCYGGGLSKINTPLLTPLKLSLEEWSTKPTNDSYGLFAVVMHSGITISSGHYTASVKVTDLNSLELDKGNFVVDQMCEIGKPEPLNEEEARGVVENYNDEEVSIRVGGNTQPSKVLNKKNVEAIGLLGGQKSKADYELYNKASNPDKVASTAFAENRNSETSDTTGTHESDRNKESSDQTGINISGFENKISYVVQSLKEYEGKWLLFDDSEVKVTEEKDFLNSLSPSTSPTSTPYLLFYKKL

Row | SMILES | Potency [1] | activity change, negative = inhibition [2] | Potency [3] | activity change, negative = inhibition [4] | activity, negative = inhibition [5] | Potency [6] | Potency [7] | Potency [8] | Potency [9] | Potency [10] | Potency [11] | outcome [12] | outcome [13] | activity change, negative = inhibition [14] | max response [14, 19] [%] | max response [14, 20] [%] | Potency [15] | Potency [16] | outcome [17] | Potency [18]
1 | COc1ccc2[nH]cc(CCNc3ncncc3-c3ccc(N(C)C)cc3)c2c1 | > 11.4 µM (inactive) | -27.6% (inactive) | 251 nM (active) | 4.01% (inactive) | -7.73% (inactive) | > 46 µM (inactive) | > 46 µM (inactive) | 501 nM (active) | 0.501 µM (active) | inactive | 1.58 µM (active) | inactive | inactive | 5.88% (inactive) | 5.01 | 11 | inactive | inactive |  | 
2 | Clc1ccccc1-c1nccc(-n2ccnc2)n1 | > 11.4 µM (inactive) | -12.3% (inactive) | 158 nM (active) | -0.584% (inactive) | 0.405% (inactive) | > 46 µM (inactive) | > 46 µM (inactive) |  | 1.26 µM (active) | inactive | 2.51 µM (active) | inactive | inactive | 8.95% (inactive) | 4.29 | 13 |  | inactive | inactive | inactive
3 | COc1ccc(-n2c(=O)c(-c3cn(C)c4ccccc34)nc3cnc(OC)nc32)cc1 | > 11.4 µM (inactive) | -6.77% (inactive) | inactive | -7.96% (inactive) | 5.87% (inactive) | > 9.22 µM (inactive) | > 46 µM (inactive) |  | 1.58 µM (active) | inactive |  |  |  | -13.3% (inactive) | 4.94 | -9.54 |  | inactive | inactive | inactive
4 | O=c1c(-c2ccccc2)nc2cnc(Oc3ccccc3)nc2n1Cc1cccs1 | > 11.4 µM (inactive) | -0.0665% (inactive) | 2510 nM (active) | -0.0107% (inactive) | 3.84% (inactive) | > 9.22 µM (inactive) | > 46 µM (inactive) |  |  |  |  |  |  | -10.3% (inactive) | 21.8 | 12.8 |  | inactive | inactive | inactive
5 | CC(C)NC(=O)N1CC2(CCN(S(=O)(=O)c3ccccc3)CC2)C1 | > 11.4 µM (inactive) | -9.04% (inactive) | inactive | 21.2% (inactive) | -0.15% (inactive) |  | > 46 µM (inactive) |  |  |  |  |  |  | -7.9% (inactive) | 3.88 | -2.51 |  | inactive | inactive | inactive
6 | COc1ccc(C(=O)N2CCC3(CC2)CN(C(=O)NC(C)C)C3)cc1 | > 11.4 µM (inactive) | -5.05% (inactive) | inactive | 12.7% (inactive) | 0.0305% (inactive) |  | > 46 µM (inactive) |  |  |  |  |  |  | -0.224% (inactive) | -1.09 | 0.517 |  | inactive | inactive | inactive
7 | COC(=O)N1CCC[C@@]2(CCN(c3ccccn3)C2)C1 | > 11.4 µM (inactive) | -6.02% (inactive) | 15800 nM (active) | -1.97% (inactive) | 7.71% (inactive) |  | > 46 µM (inactive) |  |  |  |  |  |  | 5.17% (inactive) | 2.62 | 11 |  | inactive | inactive | inactive
8 | COc1ccccc1CN1CCCC2(CCNCC2)C1 | > 11.4 µM (inactive) | -7.6% (inactive) | inactive | -29.2% (inactive) | 2.38% (inactive) |  | > 46 µM (inactive) |  |  |  |  |  |  | 6.8% (inactive) | 4.5 | 14.4 |  | inactive | inactive | inactive
